Here are results for four compounds from PubChem BioAssay (EPA / NIEHS).

The structures appear in SMILES notation. “And” between values parts separate entries of the source, which are not always exact repeats. Equal entries are not always repeated. Inconclusive results are not listed. The source made the active and inactive calls. Rule for the calls, unless noted: active = hit-call score of the fitted dose curve at least 0.9, where 1 is the maximum; inconclusive = response in the unintended direction; inactive = score below 0.9.

Assay [1] is described as follows: ATG_GRE_CIS: Attagene CIS-FACTORIAL HepG2 Assay for human Glucocorticoid Response Elements (GRE) (AID 2282947; active = hit-call score of the fitted dose curve at least 0.9, where 1 is the maximum; inactive = score below 0.9). As to conditions: HepG2 GRE cis-reporter, Attagene multiplex mRNA; actives raise or lower the signal. The gist of the method: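 Multiplexed cis-reporter mRNA induction, HepG2, 24 h post-dose. RT-PCR, FAM-labelled, HpaI-digested amplicons by CE. Bidirectional fit vs DMSO.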

Assay [2] in a line: ATG_PBREM_CIS: Attagene CIS-FACTORIAL HepG2 Assay for human Phenobarbital-responsive Enhancer Module (PBREM) (AID 2282955; active = hit-call score of the fitted dose curve at least 0.9, where 1 is the maximum; inactive = score below 0.9). The settings on record: HepG2 PBREM cis-reporter, Attagene multiplexed transcription; actives raise or lower the signal. Summed up:
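Endogenous transcription factors in human liver HepG2 cells drive a PBREM cis-element reporter, whose transcript level after 24 h treatment is quantified by RT-PCR with capillary electrophoresis; activity fitted in both directions against DMSO.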

Assay [3] in a line: ATG_RORE_CIS: Attagene CIS-FACTORIAL HepG2 Assay for human RAR-related Orphan Receptor Element (RORE) (AID 2282959; active = hit-call score of the fitted dose curve at least 0.9, where 1 is the maximum; inactive = score below 0.9). The settings on record: HepG2 Attagene cis-factorial RORE reporter, mRNA; actives raise or lower the signal. Summed up: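 Transient MRTU transfection of human HepG2 liver cells (FuGene 6); 24 h compound exposure; TriZol RNA, oligo(dT) RT, PCR, FAM labeling, HpaI cut, CE fragment analysis. DMSO = negative control/baseline.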

Assay [4] addresses Transcription factor Sp1 (Homo sapiens) (UniProt P08047). Briefly: ATG_Sp1_CIS: Attagene CIS-FACTORIAL HepG2 Assay for human Specificity Protein 1 (Sp1) (AID 2282961; active = hit-call score of the fitted dose curve at least 0.9, where 1 is the maximum; inactive = score below 0.9). As to conditions: HepG2 Sp1 cis-reporter transcription, actives raise or lower the signal. Summed up:
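Transient MRTU-transfected HepG2, 24 h compound exposure. Total RNA → oligo(dT) RT → PCR of reporter → 6-FAM primer extension → HpaI digest → CE. Endpoint fitted both directions vs DMSO.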

Assay [5] concerns the target Signal transducer and activator of transcription 3 (Homo sapiens) (UniProt P40763). Briefly: ATG_STAT3_CIS: Attagene CIS-FACTORIAL HepG2 Assay for human Signal Transducer and Activator of Transcription 3 (STAT3) (AID 2282963; active = hit-call score of the fitted dose curve at least 0.9, where 1 is the maximum; inactive = score below 0.9). As to conditions: HepG2, Attagene cis-factorial STAT3 reporter transcription; actives raise or lower the signal. The gist of the method: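 Cis-factorial format: endogenous transcription factors in HepG2 drive transfected reporter units. After 24 h treatment, reporter RNA was reverse-transcribed, amplified, FAM-labelled and HpaI-digested before CE analysis; activity scored in both directions against DMSO.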

In assay [6] the target is Hepatocyte nuclear factor 4-alpha (Homo sapiens) (UniProt P41235). Briefly: ATG_HNF4a_TRANS: Attagene TRANS-FACTORIAL HepG2 Assay for human Hepatocyte Nuclear Factor 4 alpha (HNF4a) (AID 2282982). The settings on record: HepG2 HNF4a transactivation reporter, mRNA readout. Summed up:
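Multiplexed reporter assay: transfected HepG2, 24 h exposure, total RNA → oligo(dT) RT → PCR → 6-FAM extension → HpaI digest → CE fluorescence. DMSO = negative control.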

Assay [7] is described as follows: ATG_M_06_TRANS: Attagene TRANS-FACTORIAL HepG2 Assay for M06 Transcription Factor (Internal Marker) (AID 2282983). As to conditions: HepG2 Attagene TRANS M06 internal marker reporter. The gist of the method: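 mRNA levels of a reporter transcript, quantified as FAM fluorescence on capillary electrophoresis, served as readout. HepG2 cells expressing exogenous GAL4-chimera reporter constructs were exposed for 24 h. Gain of signal over DMSO was evaluated.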

A short description of assay [8]: ATG_M_32_TRANS: Attagene TRANS-FACTORIAL HepG2 Assay for M32 Transcription Factor (Internal Marker) (AID 2282984). The settings on record: HepG2 Attagene TRANS M32 internal marker reporter. The gist of the method: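 Cell-based TRANS-format assay in HepG2: exogenous chimeric GAL4 reporter units transiently expressed, compounds applied 24 h. Reporter mRNA detected by RT-PCR plus capillary electrophoresis; this readout is an internal background marker.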

Assay [9] deals with Transcriptional activator Myb (Homo sapiens) (UniProt P10242). Briefly: ATG_Myb_CIS: Attagene CIS-FACTORIAL HepG2 Assay for human Myeloblastosis (Myb) Proto-Oncogene Transcription Factor (AID 2282986; active = hit-call score of the fitted dose curve at least 0.9, where 1 is the maximum; inactive = score below 0.9). The settings on record: HepG2 Attagene CIS-FACTORIAL Myb reporter transcription; actives raise or lower the signal. Summed up: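 Reporter transcript levels, quantified by fluorescent RT-PCR and capillary electrophoresis, serve as the read-out. Transfected HepG2 cells carrying cis-promoter reporter units are dosed for 24 hours, and curves are fitted bidirectionally against DMSO controls.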

The nature of assay [10]: ATG_NFI_CIS: Attagene CIS-FACTORIAL HepG2 Assay for human Nuclear Factor I (NFI) (AID 2282989; active = hit-call score of the fitted dose curve at least 0.9, where 1 is the maximum; inactive = score below 0.9). As to conditions: HepG2 cis-regulatory reporter, NFI response element transcription; actives raise or lower the signal. The gist of the method:
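Transfected HepG2 liver cells, exposed 24 h, supplied total RNA for oligo(dT) reverse transcription and reporter-specific PCR. Labelled, HpaI-cut fragments were sized by capillary electrophoresis; DMSO set the baseline for bidirectional fitting.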

The target of assay [11] is human Retinoid X Receptor beta (RXRb), RXRB (gene 6257) (UniProt P28702). Briefly: ATG_RXRb_TRANS: Attagene TRANS-FACTORIAL HepG2 Assay for human Retinoid X Receptor beta (RXRb) (AID 2283013). The gist of the method: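 After a 24 h incubation with test chemical, transfected HepG2 cells carrying NR-Gal4 fusions and GAL4-UAS reporter transcription units yield RNA whose reporter cDNA is FAM-labelled, HpaI-cut and sized by capillary electrophoresis; increases over DMSO are scored.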

A short description of assay [12]: TOX21_p53_BLA_p2_viability: Viability Assessment in the Tox21 HCT-116 p53 Agonism Beta-lactamase Assay, Phase 2 (AID 2283591).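 Note: actives lower the ATP signal meaning cytotoxicity.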 Summed up: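 Cytotoxicity readout: CellTiter-Glo ATP luminescence, 30 min at room temperature, after the beta-lactamase read. Cells were HCT116 exposed 16 h at 37C to compounds pin-transferred at 217-fold dilution from DMSO stocks.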
The target in assay [13] is Cellular tumor antigen p53 (Homo sapiens) (UniProt P04637). Briefly: TOX21_p53_BLA_p2_ratio: Tox21 HCT-116 p53 Agonism Beta-lactamase Assay, Ratio, Phase 2 (AID 2283592). The gist of the method: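 First, HCT116 reporter cells settle for 5 h at 37C. Next, DMSO compound solutions are pinned in (217-fold dilution) and left 16 h. Finally, CCF4-AM substrate is loaded 2 h at room temperature and the 460/530 nm ratio read.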

For assay [14] the target is unchanged. Nature of the assay: TOX21_p53_BLA_p3_ratio: Tox21 HCT-116 p53 Agonism Beta-lactamase Assay, Ratio, Phase 3 (AID 2283596). Summed up: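 Cells were seeded at 4000/well, rested 5 h at 37C, then dosed with DMSO compound solutions (217-fold dilution) for 16 h. CCF4-AM substrate was loaded for 2 h at room temperature, and the 460/530 nm emission ratio was fitted for gain of signal versus DMSO.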

Assay [15] in a line: TOX21_p53_BLA_p4_viability: Viability Assessment in the Tox21 HCT-116 p53 Agonism Beta-lactamase Assay, Phase 4 (AID 2283597).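 Note: hits lower the luminescence signal meaning cytotoxicity.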 The gist of the method: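 4000 HCT116 cells per well; 5 h attachment; compounds from DMSO, 217-fold dilution; 16 h at 37C. Then CCF4-AM, 2 h RT, followed by CellTiter-Glo, 30 min RT, luminescence. Decrease = cytotoxicity.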
Assay [16] has as its target Cellular tumor antigen p53 (Homo sapiens) (UniProt P04637). Briefly: TOX21_p53_BLA_p5_ratio: Tox21 HCT-116 p53 Agonism Beta-lactamase Assay, Ratio, Phase 5 (AID 2283599). Summed up:
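Beta-lactamase reporter ratio (blue 460 nm over green 530 nm, 405 nm excitation) after 2 h CCF4-AM loading, in HCT-116 cells exposed 16 h at 37 C to compounds pinned at 217-fold dilution. Increases relative to DMSO baseline scored.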

Assay [17] can be described thus: TOX21_p53_BLA_p5_viability: Viability Assessment in the Tox21 HCT-116 p53 Agonism Beta-lactamase Assay, Phase 5 (AID 2283600). Summed up: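 Decreased CellTiter-Glo luminescence denotes lost viability. Exposure: 16 h at 37C, 5% CO2, with compounds from DMSO stocks diluted 217-fold in wells of 4000 cells.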
In assay [18] the target is Cellular tumor antigen p53 (Homo sapiens) (UniProt P04637). Briefly: TOX21_p53_BLA_p4_ratio: Tox21 HCT-116 p53 Agonism Beta-lactamase Assay, Ratio, Phase 4 (AID 2283601). Summed up: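 Signal is the blue/green (460nm/530nm) ratio of cleaved versus uncleaved CCF4-AM substrate, read after 2 h substrate loading. Cells were HCT116 carrying the p53-responsive beta-lactamase reporter, dosed 16 h at 37C, 5% CO2; CellTiter-Glo measured in parallel.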

The target of assay [19] is Peroxisome proliferator-activated receptor gamma (Homo sapiens) (UniProt P37231). Nature of the assay: ATG_PPARg_TRANS: Attagene TRANS-FACTORIAL HepG2 Assay for human Peroxisome Proliferator-activated Receptor-gamma (PPARg) (AID 2283007). Summed up:
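Transient transfection of HepG2 with GAL4-UAS-driven reporter units; chemical dosing 24 h; total RNA → oligo(dT) RT → PCR with reporter primers → 6-FAM primer extension → HpaI digest 2 h 37 C → capillary electrophoresis. Positive direction vs DMSO.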

Cellular tumor antigen p53 (Homo sapiens), sequence (P04637 whole entry, looked up): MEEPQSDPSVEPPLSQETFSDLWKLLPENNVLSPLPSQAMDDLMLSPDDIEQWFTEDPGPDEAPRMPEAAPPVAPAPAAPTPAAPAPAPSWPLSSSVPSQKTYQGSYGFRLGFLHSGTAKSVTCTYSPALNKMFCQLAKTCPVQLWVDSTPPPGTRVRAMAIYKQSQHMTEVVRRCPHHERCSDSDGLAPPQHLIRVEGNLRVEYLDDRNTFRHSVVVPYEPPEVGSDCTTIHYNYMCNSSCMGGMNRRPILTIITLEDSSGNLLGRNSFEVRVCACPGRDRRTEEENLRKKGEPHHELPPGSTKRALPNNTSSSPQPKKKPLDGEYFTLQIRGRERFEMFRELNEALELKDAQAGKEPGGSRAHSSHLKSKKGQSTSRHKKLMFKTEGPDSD
Hepatocyte nuclear factor 4-alpha (Homo sapiens), sequence (P41235 whole entry, looked up): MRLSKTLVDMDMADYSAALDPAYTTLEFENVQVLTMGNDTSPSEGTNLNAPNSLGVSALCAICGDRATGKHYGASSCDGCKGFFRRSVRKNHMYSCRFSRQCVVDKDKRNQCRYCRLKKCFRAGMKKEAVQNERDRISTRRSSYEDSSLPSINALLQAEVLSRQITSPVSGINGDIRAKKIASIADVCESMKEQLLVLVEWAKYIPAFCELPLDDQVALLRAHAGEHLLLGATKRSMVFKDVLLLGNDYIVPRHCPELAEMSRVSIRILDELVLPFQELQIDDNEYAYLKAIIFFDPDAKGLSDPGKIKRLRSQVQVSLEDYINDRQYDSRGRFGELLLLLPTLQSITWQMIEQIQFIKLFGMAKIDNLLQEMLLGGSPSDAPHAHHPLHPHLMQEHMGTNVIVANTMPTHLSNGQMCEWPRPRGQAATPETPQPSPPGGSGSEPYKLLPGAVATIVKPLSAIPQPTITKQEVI
Transcription factor Sp1 (Homo sapiens), sequence (P08047 whole entry, looked up): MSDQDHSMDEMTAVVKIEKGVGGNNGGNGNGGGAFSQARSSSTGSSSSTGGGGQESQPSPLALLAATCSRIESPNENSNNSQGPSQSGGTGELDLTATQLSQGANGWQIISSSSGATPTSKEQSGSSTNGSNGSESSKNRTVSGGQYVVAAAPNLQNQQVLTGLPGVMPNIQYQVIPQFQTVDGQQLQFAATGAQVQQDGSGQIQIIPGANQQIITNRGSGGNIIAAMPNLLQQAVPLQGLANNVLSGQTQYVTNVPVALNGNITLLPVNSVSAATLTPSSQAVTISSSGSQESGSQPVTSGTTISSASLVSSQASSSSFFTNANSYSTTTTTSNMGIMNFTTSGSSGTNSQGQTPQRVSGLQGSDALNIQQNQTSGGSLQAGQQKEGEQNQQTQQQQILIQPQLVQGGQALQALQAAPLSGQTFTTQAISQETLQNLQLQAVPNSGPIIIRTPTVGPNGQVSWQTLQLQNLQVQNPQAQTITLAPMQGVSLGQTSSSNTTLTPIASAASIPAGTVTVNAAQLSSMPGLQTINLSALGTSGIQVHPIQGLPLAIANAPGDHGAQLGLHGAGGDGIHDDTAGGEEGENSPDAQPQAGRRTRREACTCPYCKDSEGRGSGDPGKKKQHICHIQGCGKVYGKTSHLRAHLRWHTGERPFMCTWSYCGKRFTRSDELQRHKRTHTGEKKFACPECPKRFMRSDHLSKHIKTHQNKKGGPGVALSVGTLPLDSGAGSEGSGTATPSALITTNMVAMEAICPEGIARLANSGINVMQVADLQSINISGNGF
Transcriptional activator Myb (Homo sapiens), sequence (P10242 whole entry, looked up): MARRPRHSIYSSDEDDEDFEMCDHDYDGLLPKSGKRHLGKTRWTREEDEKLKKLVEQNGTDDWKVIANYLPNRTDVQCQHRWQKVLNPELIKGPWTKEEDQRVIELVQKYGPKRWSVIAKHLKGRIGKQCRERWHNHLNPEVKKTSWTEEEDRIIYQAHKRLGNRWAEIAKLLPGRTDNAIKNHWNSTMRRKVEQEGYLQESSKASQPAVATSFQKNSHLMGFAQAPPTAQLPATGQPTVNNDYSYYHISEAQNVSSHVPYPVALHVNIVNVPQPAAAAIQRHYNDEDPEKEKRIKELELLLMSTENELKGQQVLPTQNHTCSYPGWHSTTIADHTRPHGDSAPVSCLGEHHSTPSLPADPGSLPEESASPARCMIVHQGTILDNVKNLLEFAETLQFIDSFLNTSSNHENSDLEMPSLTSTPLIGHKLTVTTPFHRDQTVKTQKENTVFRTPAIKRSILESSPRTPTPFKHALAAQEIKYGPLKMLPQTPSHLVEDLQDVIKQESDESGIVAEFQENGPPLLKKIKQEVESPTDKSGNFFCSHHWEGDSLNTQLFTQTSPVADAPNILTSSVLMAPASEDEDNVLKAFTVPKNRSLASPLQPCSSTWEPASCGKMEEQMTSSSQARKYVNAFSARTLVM
Signal transducer and activator of transcription 3 (Homo sapiens), sequence (P40763 whole entry, looked up): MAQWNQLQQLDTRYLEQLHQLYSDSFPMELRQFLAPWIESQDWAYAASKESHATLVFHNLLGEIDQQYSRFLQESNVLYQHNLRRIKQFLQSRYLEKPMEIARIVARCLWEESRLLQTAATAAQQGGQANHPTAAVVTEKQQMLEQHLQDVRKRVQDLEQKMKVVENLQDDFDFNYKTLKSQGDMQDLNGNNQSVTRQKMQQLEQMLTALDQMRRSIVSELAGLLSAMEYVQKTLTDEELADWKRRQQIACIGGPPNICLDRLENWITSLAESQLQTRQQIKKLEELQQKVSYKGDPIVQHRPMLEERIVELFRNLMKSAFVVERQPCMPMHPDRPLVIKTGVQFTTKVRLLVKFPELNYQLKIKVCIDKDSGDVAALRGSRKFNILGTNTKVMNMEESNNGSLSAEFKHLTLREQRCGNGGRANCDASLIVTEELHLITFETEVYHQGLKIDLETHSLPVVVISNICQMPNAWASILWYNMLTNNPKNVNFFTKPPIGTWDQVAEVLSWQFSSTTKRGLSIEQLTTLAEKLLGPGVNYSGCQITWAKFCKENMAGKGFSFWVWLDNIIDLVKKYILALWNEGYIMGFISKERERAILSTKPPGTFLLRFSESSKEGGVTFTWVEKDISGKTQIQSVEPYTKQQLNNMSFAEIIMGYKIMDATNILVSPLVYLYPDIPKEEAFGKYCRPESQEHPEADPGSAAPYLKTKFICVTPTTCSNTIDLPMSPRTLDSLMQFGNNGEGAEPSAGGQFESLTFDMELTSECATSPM
Peroxisome proliferator-activated receptor gamma (Homo sapiens), sequence (P37231 whole entry, looked up, the tested form may be a part): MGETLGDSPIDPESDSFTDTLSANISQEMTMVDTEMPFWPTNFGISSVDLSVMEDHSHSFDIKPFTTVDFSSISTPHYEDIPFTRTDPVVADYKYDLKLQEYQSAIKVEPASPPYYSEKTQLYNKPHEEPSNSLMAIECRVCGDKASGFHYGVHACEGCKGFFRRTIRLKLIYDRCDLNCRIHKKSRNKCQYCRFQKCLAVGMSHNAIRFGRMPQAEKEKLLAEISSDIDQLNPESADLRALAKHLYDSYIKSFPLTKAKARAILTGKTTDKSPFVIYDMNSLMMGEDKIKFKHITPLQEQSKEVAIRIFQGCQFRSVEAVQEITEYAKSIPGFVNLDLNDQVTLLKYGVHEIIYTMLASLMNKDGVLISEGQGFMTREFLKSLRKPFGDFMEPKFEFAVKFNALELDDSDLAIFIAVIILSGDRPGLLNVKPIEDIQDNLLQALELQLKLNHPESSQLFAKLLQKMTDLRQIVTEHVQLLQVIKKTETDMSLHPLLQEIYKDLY
human Retinoid X Receptor beta (RXRb), RXRB (gene 6257), sequence (P28702 whole entry, looked up, the tested form may be a part): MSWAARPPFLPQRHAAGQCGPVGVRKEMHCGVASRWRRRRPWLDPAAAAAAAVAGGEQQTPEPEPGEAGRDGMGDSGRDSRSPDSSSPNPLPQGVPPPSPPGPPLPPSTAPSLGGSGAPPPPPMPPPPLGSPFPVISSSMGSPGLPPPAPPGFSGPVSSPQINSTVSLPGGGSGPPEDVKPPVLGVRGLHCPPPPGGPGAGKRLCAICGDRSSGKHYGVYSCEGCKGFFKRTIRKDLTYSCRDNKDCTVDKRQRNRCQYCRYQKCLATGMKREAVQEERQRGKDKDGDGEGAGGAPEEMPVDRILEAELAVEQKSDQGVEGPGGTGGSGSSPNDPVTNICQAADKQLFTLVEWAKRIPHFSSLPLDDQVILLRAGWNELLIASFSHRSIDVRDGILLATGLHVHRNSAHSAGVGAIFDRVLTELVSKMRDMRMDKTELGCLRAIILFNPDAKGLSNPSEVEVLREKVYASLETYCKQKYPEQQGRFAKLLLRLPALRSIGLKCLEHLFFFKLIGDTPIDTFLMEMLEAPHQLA

One may read the AC50 as the midpoint of the concentration-response curve, whichever way the signal moves. In the case of `c1cc(OCC2CO2)ccc1Cc1ccc(OCC2CO2)cc1` (stereo unspecified), the outcome in assay [1], in assay [2], in assay [3], in assay [6], in assay [7] and in assay [8] was inactive. In addition, the call in [9], in [10], in assay [11], in assay [12], in assay [13] and in [15] was inactive. The outcome in assay [16] and in assay [17] was inactive. For the same compound, the concentration at half-maximal activity (AC50) is 37.6 µM (active) in [4]; 54.8 µM (active) in assay [5]; 75.1 µM (active) and 79.5 µM (active) in [14]; 65.9 µM (active) and 82.3 µM (active) in [18].

Take `N#Cc1cc(I)c(O)c(I)c1`: the result in assay [1], in assay [2], in assay [3], in [5], in assay [6] and in [8] was inactive. Also, the compound was called inactive in [9], in assay [10], in assay [12], in assay [15] and in [17]. In addition, the AC50 was 100 µM (active) in assay [4]; 10.7 µM (active) in assay [19]; 9.91 µM (active) in assay [13]; 6.09 µM (active) in assay [14]; 55.8 µM (active) in [16]; 13.9 µM (active) in [18].

With `CCOC(=O)COc1ccc(Cl)cc1Cl`, the result in [1], in [2], in assay [4], in assay [5], in assay [7] and in assay [8] was inactive. For the same compound, the compound was classed as inactive in [9], in assay [10], in assay [12], in assay [13], in assay [14] and in [16]. The call in assay [17] was inactive.

In the case of `CCOC(=O)NC(=S)Nc1ccccc1NC(=S)NC(=O)OCC`, the call in assay [1], in assay [5], in [6], in [7], in assay [8] and in [9] was inactive. The compound was called inactive in assay [19], in [15] and in [17]. For the same compound, the AC50 in [13] is 59.6 µM (active); in [14], 85.4 µM (active); in [16], 77.3 µM (active); in assay [18] it was 64 µM (active).
